Active and inactive are the calls of the source.
Key:
[1] = optical density shifts of acrAB sulA E. coli – strain DRC41, OD650, 48 h, E. coli filamentation inducer project, primary screen (AID 1152); conditions: higher = more signal, called active from +8 up or from −8 down;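 also: E. coli MC1000 strain DRC41 lacking acrAB efflux pump and sulA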
[2] = probe aLefty1 binding on compound microarray – biochemical, small-molecule microarray, 635/667 nm fluorescence, primary screen (AID 1153); conditions: higher = more signal;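 also: score merges spot fluorescence with signal-to-noise ratio from the scanned slide images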
[3] = plasmodial surface anion channel blockers, osmotic lysis – cell-based, P. falciparum Indochina, OD700, 1 h, primary screen (AID 1154); conditions: P. falciparum Indochina infected RBC osmotic lysis, higher = more signal, called active from +8 up or from −8 down
[4] = plasmodial surface anion channel blockers, osmotic lysis – cell-based, P. falciparum Indochina, OD700, 2 h, primary screen (AID 1155);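 also: lysis reports solute entry through the parasite surface anion channel PSAC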; conditions: P. falciparum Indochina infected erythrocytes, higher = more signal, called active from +8 up or from −8 down
[5] = changes in parasitized red cell lysis, either direction – P. falciparum Indochina, OD700, 3 h, PSAC antagonist project, primary screen (AID 1156); conditions: P. falciparum-infected erythrocytes, osmotic lysis, higher = more signal, called active from +8 up or from −8 down
[6] = plasmodial surface anion channel blockers, osmotic lysis – cell-based, P. falciparum Indochina, OD700, 18 h, primary screen (AID 1157); conditions: P. falciparum Indochina infected erythrocytes, osmotic lysis OD700, 18 h; higher = more signal, called active from +8 up or from −8 down
[7] = S6 kinase pathway phospho-S6 level changes – cell-based, A549, cytoblot, luminescence, serum-stimulated, primary screen (AID 1158); conditions: 5 h, higher = more signal;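 also: serum-stimulated A549 lung adenocarcinoma cells; signal is phosphorylated S6 detected by cytoblot immunostaining with HRP secondary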
[8] = target: NADPH oxidase 2 (Homo sapiens) (UniProt P04839); assay: compounds shifting NOX2 Amplex Red fluorescence – cell-based, HEK293-NOX2, PMA-stimulated, NOX inhibitor project, primary screen (AID 1159); conditions: 45 min, higher = more signal, called active from +8 up or from −8 down; also: test concentration not given here
Chain of NADPH oxidase 2 (Homo sapiens) (P04839 whole entry, looked up): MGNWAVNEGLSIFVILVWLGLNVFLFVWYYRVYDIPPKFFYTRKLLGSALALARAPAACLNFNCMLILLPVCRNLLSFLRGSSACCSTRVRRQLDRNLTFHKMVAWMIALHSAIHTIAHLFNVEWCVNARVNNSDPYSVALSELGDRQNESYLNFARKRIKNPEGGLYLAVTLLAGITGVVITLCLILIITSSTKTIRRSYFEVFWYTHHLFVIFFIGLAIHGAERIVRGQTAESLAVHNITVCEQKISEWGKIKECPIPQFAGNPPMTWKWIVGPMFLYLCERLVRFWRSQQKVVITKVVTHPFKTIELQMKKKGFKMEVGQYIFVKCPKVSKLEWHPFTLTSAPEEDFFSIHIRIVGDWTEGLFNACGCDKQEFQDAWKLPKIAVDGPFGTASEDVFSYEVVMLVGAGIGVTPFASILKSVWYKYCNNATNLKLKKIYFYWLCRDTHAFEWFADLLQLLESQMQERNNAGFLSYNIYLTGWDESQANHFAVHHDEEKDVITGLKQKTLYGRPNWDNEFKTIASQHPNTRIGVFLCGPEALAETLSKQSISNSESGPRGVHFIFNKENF

[9] = target: NADPH oxidase 4 (Homo sapiens) (UniProt Q9NPH5); assay: compounds shifting NOX4 Amplex Red fluorescence – cell-based, HEK293-NOX4, tetracycline-induced, NOX inhibitor project, primary screen (AID 1160); conditions: HEK293-NOX4, Amplex Red H2O2 fluorescence, 45 min; higher = more signal, called active from +8 up or from −8 down
Chain of NADPH oxidase 4 (Homo sapiens) (Q9NPH5 whole entry, looked up): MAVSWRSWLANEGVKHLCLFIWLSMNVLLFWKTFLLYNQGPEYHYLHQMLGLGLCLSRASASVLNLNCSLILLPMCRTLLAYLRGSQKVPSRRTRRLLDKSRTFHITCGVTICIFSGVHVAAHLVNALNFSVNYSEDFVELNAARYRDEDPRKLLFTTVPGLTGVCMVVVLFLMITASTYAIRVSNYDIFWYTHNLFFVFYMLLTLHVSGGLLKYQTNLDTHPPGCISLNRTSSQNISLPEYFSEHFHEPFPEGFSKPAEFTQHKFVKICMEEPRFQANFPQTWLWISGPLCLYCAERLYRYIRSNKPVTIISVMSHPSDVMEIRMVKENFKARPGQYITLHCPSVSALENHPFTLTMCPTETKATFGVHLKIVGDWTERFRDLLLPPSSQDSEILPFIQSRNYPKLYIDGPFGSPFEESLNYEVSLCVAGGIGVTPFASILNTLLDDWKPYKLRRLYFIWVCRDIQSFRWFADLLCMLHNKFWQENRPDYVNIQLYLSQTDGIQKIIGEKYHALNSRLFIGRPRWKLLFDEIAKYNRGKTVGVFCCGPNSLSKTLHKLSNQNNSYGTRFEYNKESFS

[10] = target: NADPH oxidase 5 (Homo sapiens) (UniProt Q96PH1); assay: compounds shifting NOX5 Amplex Red fluorescence – cell-based, HEK293-NOX5, NOX inhibitor project, primary screen (AID 1161); conditions: HEK293-NOX5, ionomycin, 45 min, higher = more signal
Chain of NADPH oxidase 5 (Homo sapiens) (Q96PH1 whole entry, looked up): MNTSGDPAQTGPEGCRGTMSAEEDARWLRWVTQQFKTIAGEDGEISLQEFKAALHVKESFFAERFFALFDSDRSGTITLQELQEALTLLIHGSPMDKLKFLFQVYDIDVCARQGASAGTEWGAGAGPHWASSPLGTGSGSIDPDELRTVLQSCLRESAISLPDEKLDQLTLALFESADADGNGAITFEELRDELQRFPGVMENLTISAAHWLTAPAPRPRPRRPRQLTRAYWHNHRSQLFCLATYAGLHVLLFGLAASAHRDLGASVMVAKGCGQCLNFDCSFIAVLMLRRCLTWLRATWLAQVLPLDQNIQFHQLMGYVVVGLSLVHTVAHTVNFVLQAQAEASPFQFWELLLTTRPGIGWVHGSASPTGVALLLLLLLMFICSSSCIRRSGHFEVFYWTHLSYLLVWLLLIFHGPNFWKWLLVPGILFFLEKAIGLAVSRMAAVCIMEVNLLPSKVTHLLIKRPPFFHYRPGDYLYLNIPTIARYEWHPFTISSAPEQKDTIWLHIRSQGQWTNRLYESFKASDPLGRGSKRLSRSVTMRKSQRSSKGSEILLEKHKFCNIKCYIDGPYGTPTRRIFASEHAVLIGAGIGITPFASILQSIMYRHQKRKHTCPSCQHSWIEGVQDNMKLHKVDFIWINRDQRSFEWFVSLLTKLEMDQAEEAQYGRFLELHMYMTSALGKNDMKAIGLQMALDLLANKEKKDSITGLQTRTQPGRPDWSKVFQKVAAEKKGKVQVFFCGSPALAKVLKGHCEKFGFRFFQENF

[11] = compound effects on lung adenocarcinoma cell viability – A549, calcein-AM fluorescence, 48 h, basal, profiling panel (AID 1162); conditions: higher = more signal; also: test concentration not given here
[12] = compound effects on differentiated 3T3-L1 adipocyte viability – cell-based, 3T3-L1 adipocytes, calcein-AM fluorescence, 48 h, basal, profiling panel (AID 1163); conditions: 3T3-L1 adipocytes viability, higher = more signal; also: test concentration not given here
[13] = compound effects on hepatocellular carcinoma cell viability – HepG2, calcein-AM fluorescence, 48 h, basal, profiling panel (AID 1164); conditions: higher = more signal; also: test concentration not given here
[14] = compound effects on multiple myeloma cell viability – MM1S, calcein-AM fluorescence, 48 h, basal, profiling panel (AID 1165); conditions: higher = more signal; also: test concentration not given here
[15] = calcein-AM signal in unstimulated myeloma cells – cell-based, calcein-AM fluorescence, 48 h, PK04 Diversity Set, profiling panel (AID 1166); conditions: RPMI8226 myeloma viability, higher = more signal;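 also: cells grown under basal conditions without added stimulus; test concentration not given here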
[16] = JC-1 mitochondrial signal, unstimulated HepG2 cells – cell-based, JC-1 fluorescence, 24 h, 100 nL compound, profiling panel (AID 1167); conditions: HepG2 mitochondrial potential, higher = more signal; also: test concentration not given here
[17] = JC-1 mitochondrial signal, unstimulated adipocytes – cell-based, JC-1 fluorescence, 3T3-L1 adipocytes, 24 h, 100 nL compound, profiling panel (AID 1168); conditions: JC-1 mitochondrial fluorescence, higher = more signal, called active from +8 up or from −8 down; also: test concentration not given here
[18] = JC-1 mitochondrial signal, unstimulated myeloma cells – cell-based, JC-1 fluorescence, RPMI8226, 24 h, 100 nL compound, profiling panel (AID 1169); conditions: JC-1 mitochondrial potential fluorescence, higher = more signal; also: test concentration not given here
[19] = JC-1 mitochondrial signal, unstimulated MM1S myeloma – cell-based, JC-1 fluorescence, 24 h, 100 nL compound, profiling panel (AID 1170); conditions: MM1S mitochondrial potential, higher = more signal; also: test concentration not given here
[20] = resazurin metabolic signal in A549 cells – cell-based, resazurin fluorescence, 24 h, PK04 Diversity Set, profiling panel (AID 1171); conditions: A549 viability, higher = more signal, called active from +8 up or from −8 down; also: test concentration not given here

Structure (SMILES)	z-score [1]	composite z-score [2]	z-score [3]	z-score [4]	z-score [5]	z-score [6]	z-score [7]	z-score [8]	z-score [9]	z-score [10]	z-score [11]	z-score [12]	z-score [13]	z-score [14]	z-score [15]	z-score [16]	z-score [17]	z-score [18]	z-score [19]	z-score [20]
CC(C)CON=C1C[C@@H](O)[C@@H](O)[C@@H]2[C@@H]3C(=O)N([C@@H](C)c4ccccc4)C(=O)[C@@H]3CC[C@@H]12	-0.196 (inactive)	-0.0155	0.694 (inactive)	0.63 (inactive)	0.181 (inactive)	0.281 (inactive)	-0.691	-1.96 (inactive)	0.799 (inactive)	-0.519	-0.398	-0.63	-0.829	-0.79	0.336	-0.889	-0.72 (inactive)	0.638	-0.389	0.0092 (inactive)
CON=C(C)CCC(=O)OC[C@H]1O[C@H](C#Cc2ccccc2)C=C[C@@H]1Oc1ccc(C)cc1	-2.47 (inactive)	-0.0141	2.13 (inactive)	0.277 (inactive)	-0.73 (inactive)	0.073 (inactive)	-0.57	-2.16 (inactive)	-2.25 (inactive)	-0.0339	-0.631	0.0995	-3.1	-2.99	-3.96	-0.712	-0.73 (inactive)	-0.5	-0.373	0.216 (inactive)
CCc1cc2c(nc1CC)CCN(CCC(C)=NOCC[C@@H]1C=C[C@H](OC(C)=O)[C@@H](COC(C)=O)O1)C2	-0.842 (inactive)	0.245	1.86 (inactive)	0.724 (inactive)	0.77 (inactive)	0.269 (inactive)	-1.04	-0.572 (inactive)	0.615 (inactive)	1.65	0.34	0.63	0.679	-0.47	0.123	1.45	-1.32 (inactive)	0.578	-0.13	0.29 (inactive)
CCOC(=O)[C@H](Cc1ccccc1)NC(=O)CCC1CC(OC(=O)NCc2cccc3ccccc23)CC2(CCCC(COC(=O)NCCOc3ccccc3)O2)O1 (stereo not given in full)	-1.98 (inactive)	-0.0094	-0.623 (inactive)	-0.824 (inactive)	0.48 (inactive)	-1.33 (inactive)	1.01	0.0124 (inactive)	0.762 (inactive)	1.06	0.128	0.0331	-0.175	0.992	-0.634	0.161	0.0327 (inactive)	0.113	-0.883	0.0235 (inactive)
CC(C)=CCCC(C)=CCON=C1C[C@@H](O)[C@@H](O)[C@@H]2[C@@H]3C(=O)N(Cc4ccc5c(c4)OCO5)C(=O)[C@@H]3CC[C@@H]12	0.253 (inactive)	0.0315	31.3 (active)	5.69 (inactive)	2.24 (inactive)	1.46 (inactive)	-0.274	-1.3 (inactive)	-0.0437 (inactive)	-2.6	-0.0221	0.603	-0.53	-0.788	-0.327	-0.0991	0.581 (inactive)	0.0988	-0.909	0.25 (inactive)
CO[C@H]1COC(=O)[C@H](CCSC)NC(=O)CC=C[C@@H](C)[C@H](OC)COC(=O)[C@@H](OCc2ccccc2)C=C[C@@H]1C	0.319 (inactive)	-0.173	0.463 (inactive)	0.191 (inactive)	1.17 (inactive)	0.367 (inactive)	-0.378	0.167 (inactive)	0.25 (inactive)	-0.911	-0.843	-0.161	-1.1	-0.0051	0.241	0.247	-1.75 (inactive)	0.759	-0.491	0.886 (inactive)
C=CC[C@@H]1C=CC(ON=C(C)C)[C@@H](CO)O1 (stereo not given in full)	-1.85 (inactive)	-0.147	0.42 (inactive)	0.81 (inactive)	-0.316 (inactive)	0.195 (inactive)	-0.0323	-0.202 (inactive)	-0.173 (inactive)	0.264	1.08	-0.521	0.389	0.255	-0.153	-0.459	-0.346 (inactive)	0.00663	-0.644	-0.816 (inactive)
C#CCCCON=C1[C@H]2CCn3c(=O)n([C@@H](CC)c4ccccc4)c(=O)n3[C@H]2[C@H](O)[C@@H]2O[C@H]12	-1.02 (inactive)	-0.101	0.957 (inactive)	0.193 (inactive)	0.461 (inactive)	0.0103 (inactive)	1.09	1.29 (inactive)	0.633 (inactive)	1.12	0.0523	0.44	-0.129	-1.77	-0.0952	-0.696	0.123 (inactive)	-0.547	-0.662	0.43 (inactive)
CO[C@H]1COC(=O)CC=C[C@H](C)[C@H](OC)COC(=O)[C@@H](C)NC(=O)CC=C[C@@H]1C	-0.619 (inactive)	-0.0939	-0.89 (inactive)	-1.35 (inactive)	-0.14 (inactive)	-1.92 (inactive)	-0.365	-0.677 (inactive)	0.557 (inactive)	0.197	-0.42	0.269	-0.642	0.0674	0.222	-0.66	-0.557 (inactive)	-0.283	-0.248	0.691 (inactive)
